Sampled rows, rich in hits. Any-hit rate of the full collection: about 3.5%.
Rv3671c protease – inhibitors of M. tuberculosis serine protease Rv3671c; P9WHR9; inhibition, % at 5.96 µM; 0.048% of 320,000 active; AID 2606; in the data active means inhibition above about 38%;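 further: extracellular domain of Rv3671c used as enzyme; 0% = enzyme with DMSO and 100% = no enzyme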
Mtb hypoxia rep – inhibitors of hypoxia-regulated fluorescent reporter in Mycobacterium tuberculosis; M. tuberculosis hypoxia-regulated fluorescent reporter, fluorescence; fluorescence inhibition, % (test concentration not listed); 0.1% of 300,000 active; AID 1159583; in the data active means fluorescence inhibition mostly above about 23%, no sharp cut-off; inactive means mostly below about 17%
GDH-TPI counter – inhibits GDH-TPI coupling enzymes, artifact for Mtb FBA screen | 1.2% of 360,000 active | GDH-TPI coupled enzyme counterscreen, NADH absorbance | AID 588335 | inhibition, % at 4.8 µM; in the data active means inhibition above about 30%;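 further: 0% = DMSO wells and 100% = wells lacking the enzyme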
Mtb FBA inh – inhibitors of M. tuberculosis fructose-bisphosphate aldolase. purified M. tuberculosis FBA, fluorescence read-out. inhibition, % at 1 µM. P9WQA3. 2.3% of 360,000 active; in the data active means inhibition above about 27%;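 further: 0% = vehicle and 100% = reference inhibitor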
FadD28 binding – M. tuberculosis FadD28 bisubstrate binding inhibition; FadD28 bisubstrate probe binding, fluorescence polarization; inhibition, % at 12.5 µM; 0.22% of 360,000 active; AID 588549; in the data active means inhibition above about 8.5%, passing the limit was not always enough
Mtb UGM inh – Mtb UDP-galactopyranose mutase inhibition; P9WIQ1; purified UGM, fluorescence polarization probe displacement; inhibition, % at 10 µM; 0.06% of 320,000 active; AID 504406; in the data active means inhibition above about 10%, passing the limit was not always enough
Target sequence (P9WIQ1 whole entry, looked up): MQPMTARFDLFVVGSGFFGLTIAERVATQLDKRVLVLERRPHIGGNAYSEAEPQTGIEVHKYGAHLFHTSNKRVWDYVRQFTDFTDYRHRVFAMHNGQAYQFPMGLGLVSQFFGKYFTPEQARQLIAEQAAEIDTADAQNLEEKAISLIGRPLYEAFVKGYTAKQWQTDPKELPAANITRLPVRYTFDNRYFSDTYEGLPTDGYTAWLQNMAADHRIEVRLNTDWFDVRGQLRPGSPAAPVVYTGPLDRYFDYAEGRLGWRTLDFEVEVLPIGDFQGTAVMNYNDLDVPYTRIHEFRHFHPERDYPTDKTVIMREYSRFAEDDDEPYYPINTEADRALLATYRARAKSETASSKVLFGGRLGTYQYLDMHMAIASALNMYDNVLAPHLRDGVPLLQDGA
An asterisk follows results filed as active; nt = no result shown; + = active, no number.

SMILES	Rv3671c protease	Mtb hypoxia rep	GDH-TPI counter	Mtb FBA inh	FadD28 binding	Mtb UGM inh
O=[N+]([O-])c1ccccc1/C=C\C=NN1CCN(c2ccccc2)CC1	nt	5	nt	nt	nt	nt
Clc1nc2sccn2c1/C=N/n1cnc2ccccc21	-4	nt	47*	0	-3	3
O=c1cc(-c2ccc3c(c2)OCO3)oc2ccccc12	-1	1	39*	22	-4	2
N#Cc1ccc(OCC(=O)N2CCN(S(=O)(=O)c3ccc(Cl)s3)CC2)cc1	-1	27*	-9	1	-6	-2
CCC(=O)Oc1ccc2c(C)c(Cl)c(=O)oc2c1	7	nt	4	+	-6	2
Cc1ccc(NC(=O)CN2C(=O)N/C(=C/c3cccn3-c3ccc(C(=O)O)cc3)C2=O)cc1	2	12	22	0	18*	1
C/C(=N\NS(=O)(=O)c1ccc(Cl)c([N+](=O)[O-])c1)c1cc2ccccc2o1	3	nt	21	-1	0	0
CC1CCCC(=CNc2ccc(C(=O)O)cc2)C1=O (stereo not given)	nt	1	nt	nt	nt	nt
Cc1ccc2occ(C=NNC(=O)c3ccc(Cl)cc3)c(=O)c2c1	nt	-6	nt	nt	nt	nt
CCc1ccc(N=C2NC(=O)/C(=C/c3cc(Br)c(OCC(=O)O)c(OC)c3)S2)cc1	-2	nt	34*	2	-10	0
CCCSC1=N/C(=C\c2ccc([N+](=O)[O-])o2)C(=O)S1	nt	12	5	-11	12*	nt
CC1CN(C(C)CO)C(=O)Cc2cc(NC(=O)Nc3cccc4ccccc34)ccc2OC1CN(C)S(C)(=O)=O (stereo not given)	nt	9	nt	nt	nt	nt
CC(C)NC(=O)N(C)CC1Oc2c(NC(=O)C3CC3)cccc2C(=O)N(C(C)CO)CC1C (stereo not given)	nt	2	nt	nt	nt	nt
Cc1occc1C(=O)NC(C)C1CCCO1 (stereo not given)	2	4	-6	33*	-1	0
Nc1c(Cl)ncnc1N/N=C/c1ccc(O)cc1	0	nt	42*	2	-3	-1
COc1ccc2c(ccc[n+]2CC(=O)c2ccc(C)cc2)c1	3	15	3	31*	0	2
Cc1cccc(NC(=O)c2sc(NC(=O)c3ccco3)c(C#N)c2C)c1C	4	-4	36*	3	-1	2
CCCOC(=O)Nc1nc2ccccc2o1	2	6	10	1	1	0
Cc1ccc(-c2nnc(-c3cccnc3)o2)cc1	-7	11	4	10	-2	0
CC(=NNc1ccc(S(=O)(=O)Nc2ccccc2)cc1[N+](=O)[O-])c1ccncc1	nt	-1	nt	nt	nt	nt
CC(=O)Nc1ccc2nc(-c3cccn3C)[nH]c2c1	7	nt	21	6	-3	2
CCCc1cc(=O)oc2cc(C)cc(OCC(=O)NC(Cc3c[nH]c4ccc(O)cc34)C(=O)O)c12 (stereo not given)	1	nt	0	19	0	5
N#C/C(=C\c1ccc(O)cc1)C(=O)NCc1ccccc1	-18	7	22	0	1	3
CS(=O)(=O)Nc1ccc(C2=NN(C(=O)C3CCCCC3)C(c3cccs3)C2)cc1 (stereo not given)	5	-11	11	+	-3	0
O=C1c2ccccc2NC(c2ccncc2)N1c1ccccn1 (stereo not given)	2	9	3	54*	-2	-1
SMILES	Rv3671c protease	Mtb hypoxia rep	GDH-TPI counter	Mtb FBA inh	FadD28 binding	Mtb UGM inh
Cc1ccc(N=Cc2c(O)n(C)c(=O)n(C)c2=O)cc1	-11	12	35*	-2	-1	0
Cc1ccc(NC(=O)c2cc(S(=O)(=O)N3CCCCC3)ccc2N2CCOCC2)cc1S(=O)(=O)N(C)C	nt	26*	9	1	-3	nt
COc1ccc(OCC(=O)NC(=S)Nc2ccc(N3CCOCC3)c(Cl)c2)cc1	-9	38*	-2	-1	0	2
Cc1cccc(C2=NN(c3ccccc3)[C@H](CO)[C@H]2c2ccccc2)c1	nt	5	-9	59*	1	nt
O=C(O)c1ccc2c3c(cccc13)C(=O)N(c1ccccc1)C2=O	-8	-7	16	1	1	0
Cc1cccn2c(=O)c3cc(C(=O)NC(C)c4ccccc4)c(=N)n(CCCn4ccnc4)c3nc12 (stereo not given)	-10	20	0	161*	-5	-1
O=C1CC(C(=O)Nc2ccccc2)S/C(=N\N=C\c2ccco2)N1 (stereo not given)	-4	nt	29	-4	0	2
Cc1cccc(C2C3=C(Nc4[nH]n(-c5ccccc5)c(=O)c42)c2ccccc2C3=O)c1 (stereo not given)	nt	6	2	-16	22*	nt
Nc1nn(-c2ccccc2)nc1C(=O)OCc1ccccc1F	-14	0	4	135*	-2	6
COCCCn1c(=O)/c(=C\c2ccccc2OC(C)C)s/c1=C(/C#N)C(=O)Nc1ccc(C(=O)O)cc1	-18	nt	19	-2	-1	15*
O=C1NC(=Nc2ccccc2Cl)S/C1=C\c1ccc(C(=O)O)cc1	-2	17	41*	-2	-6	1
O=C(Cc1cc(=O)oc2cc(O)ccc12)NC(Cc1ccc(Cl)cc1)C(=O)O (stereo not given)	4	-4	7	+	0	1
CC(O)CC#Cc1ccc2oc(=O)c(-n3cc(-c4ccsc4)nn3)cc2c1 (stereo not given)	nt	6	nt	nt	nt	nt
CNc1cc(C)c(C#N)c2nc3ccccc3n12	-7	22	4	+	0	1
CCc1ccc(-c2cc(C(=O)NCCCn3ccnc3)c3ccccc3n2)s1	-6	-1	nt	nt	nt	-1
c1ccc(CSc2nnc(-c3cccnc3)o2)cc1	1	40*	2	2	0	-1
N#C/C(=C/Nc1ccccc1)c1ccsc1	0	3	34*	-2	0	1
COCCNC(=O)/C(C#N)=C/c1cc(C)n(C2CCCCC2)c1C	4	4	30	0	-1	0
CN(C)N=Nc1nc2c([nH]1)c(=O)n(C)c(=O)n2C	8	4	19	-1	-2	-6
C1CCCN(c2nc3nonc3nc2N2CCCCCC2)CC1	5	-7	6	4	-2	0
O=C(O)CCC(=NNC(=O)c1ccccc1Br)c1ccccc1	nt	7	nt	nt	nt	nt
O=c1c(-c2nnc(SCc3ccc(Cl)cc3)o2)cccn1Cc1ccccc1	-7	0	23	176*	-5	-3
CCOC1(N=C(C)NS(=O)(=O)c2ccc(Cl)cc2)C(C)=CC(=O)C=C1C	nt	-15	nt	nt	nt	nt
CC(C)CNC(=O)COC(=O)c1ccc(F)cc1Cl	6	23	0	-4	-2	-3
N#Cc1ccccc1NC(=O)Nc1ccccc1	5	8	-3	50*	-1	-2
Cc1ccc(/C=C(/C#N)C(=O)NC(=O)Oc2ccccc2)cc1	-6	11	28	2	1	3
COc1ccc(-c2cc3ncnc(Cl)c3s2)cc1	0	nt	16	+	-1	1
COc1ccccc1CCC(=O)Nc1ccc2c(c1)c(=O)n(C)n2C	nt	nt	8	189*	-4	nt
O=S1(=O)N=C(N/N=C/C=C/c2ccccc2)c2ccccc21	0	nt	40*	2	0	3

Screening data from PubChem BioAssay.
